# Data from PubChem BioAssay AID2778 (National Center for Advancing Translational Sciences (NCATS), 2010).
# Results filed as inconclusive are left out. A call without a number means that no potency is given here. The source made the active and inactive calls. Calls follow the shape of the dose curve; as a rule, active = well fitted inhibition curve with a large enough effect; inconclusive = small, poorly fitted or top-dose-only effect, or effect the other way; inactive = flat fitted curve, though single readings scatter. Positions of bridges follow the written chain, without caps; N, C: chain ends. Non-standard residues stand in square brackets, D forms with d. Residues, ends and D or L forms follow the SMILES beside them. ξ: configuration not given here. *: point of attachment. Octanoyl(6-Me) = CCC(C)CCCCC(=O)*; ξThr(3R) = C[C@@H](O)C(N)C(=O)O; dDab = NCC[C@@H](N)C(=O)O; Dab = NCC[C@H](N)C(=O)O
# Molecular target: Menin (Homo sapiens) (UniProt O00255)
# Assay: Confirmation of Inhibitors Targeting the Menin-MLL Interaction in MLL Related Leukemias: Confirmation in an HTRF (commercial TR-FRET) Assay using His-tagged menin and biotin-labeled MLL peptide
# How it was run: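 Compounds were incubated 1 hr at ambient with a preformed His6-menin (200 nM)/biotinylated MLL-w.t. peptide (80 nM) complex in Tris pH 7.5 buffer; anti-His Eu-cryptate (3.5 nM) and SA-XL665 (10 nM) added, TR-FRET read after 1h.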
# Potency is read from the fitted curve at half-maximal effect.
# Sequence of Menin (Homo sapiens) (O00255 whole entry, looked up): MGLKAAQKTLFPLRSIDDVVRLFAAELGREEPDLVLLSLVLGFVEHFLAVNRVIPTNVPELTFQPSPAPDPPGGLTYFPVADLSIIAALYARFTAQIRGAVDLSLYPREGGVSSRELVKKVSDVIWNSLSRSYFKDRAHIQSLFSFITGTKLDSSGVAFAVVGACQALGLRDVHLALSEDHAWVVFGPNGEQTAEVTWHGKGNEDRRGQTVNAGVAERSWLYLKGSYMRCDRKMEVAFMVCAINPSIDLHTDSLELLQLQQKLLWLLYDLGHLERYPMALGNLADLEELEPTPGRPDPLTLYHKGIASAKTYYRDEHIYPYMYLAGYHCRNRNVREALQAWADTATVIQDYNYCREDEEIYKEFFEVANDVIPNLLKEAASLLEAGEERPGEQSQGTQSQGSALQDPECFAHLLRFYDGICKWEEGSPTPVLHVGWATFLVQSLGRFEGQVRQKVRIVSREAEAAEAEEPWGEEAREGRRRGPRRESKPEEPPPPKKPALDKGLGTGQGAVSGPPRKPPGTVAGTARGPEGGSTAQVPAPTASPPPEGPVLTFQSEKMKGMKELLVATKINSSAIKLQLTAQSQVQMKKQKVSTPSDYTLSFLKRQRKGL
row,SMILES,Potency
1,Cc1ccc[n+](-c2nc([O-])sc2/C=N/Nc2ccc([N+](=O)[O-])cc2)c1,inactive
2,COc1ccc2[nH]c3c(C)c4ccncc4c(C)c3c2c1,89.1 µM (active)
3,O=C(Nc1nnc(SCc2ccc(F)cc2)s1)c1ccc2c(c1)C(=O)N(c1ccccc1Cl)C2=O,inactive
4,CCN1C(=O)[C@@H]2C(C(=O)c3cnccn3)=NN[C@@H]2C1=O,inactive
5,Cc1c(F)cccc1NS(=O)(=O)c1ccc2c(c1)c(C)cc(=O)n2C,inactive
6,Cc1cnc(NC(=O)C2C(=O)c3ccccc3S(=O)(=O)N2C)s1 (centres undefined),inactive
7,CC(=O)NC1C(=O)N(CCN2CCOCC2)c2ccc(F)cc21 (centres undefined),inactive
8,COc1ccc(CN2CCC(Cc3ccccc3)CC2)c(C)c1C,inactive
9,NC(=O)c1ccc(NC(=O)c2cncn2-c2ccccc2)cc1,inactive
10,CS(=O)(=O)c1ccc2nc(NC(=O)Nc3cccc(Cl)c3)sc2c1,112 µM (active)
11,COc1ccc2[nH]c(=O)c(CN(Cc3cccs3)C(=S)Nc3cccc(C)c3)cc2c1,inactive
12,COc1cnc(-c2ccccn2)nc1N(C)c1ccccc1,inactive
13,O=C(Nc1ccc2c(c1)OCO2)c1ccccc1,inactive
14,CCCc1cc(=O)oc2c3c(c(Cl)cc12)OCN(CCCO)C3,inactive
15,O=C(CS)Nc1ccc2ccccc2c1,inactive
16,CCOc1ccc(C2Nc3ccc4ccccc4c3-c3c2c(=O)oc2ccccc32)cc1 (centres undefined),inactive
17,COc1ccc(Cn2nnnc2C(c2ccccc2)N2CCN(C3CCCC3)CC2)cc1 (centres undefined),inactive

row,SMILES,Potency
1,CCOC(=O)C1CCN(CC(O)COCc2ccccc2)CC1 (centres undefined),inactive
2,CCC(=O)NC(=S)Nc1ccc(-c2nc3ccc(C)cc3s2)cc1,inactive
3,Cc1nc(C)c(-c2ccc(SCc3ccccc3F)nn2)s1,inactive
4,COc1ccc(-c2cc(-c3ccc(C)cc3)n[nH]2)c(O)c1,inactive
5,Cc1cc2c(c(=O)n1Cc1ccccc1)C1O[C@](c3ccsc3)(Cc3cc(C#N)ccc31)O2,inactive
6,COc1cccc(-c2nn(-c3ccccc3)cc2/C=C\C(=O)c2cccs2)c1,inactive
7,CCn1cnc2c1c(=O)n(CC(=O)O)c(=O)n2Cc1ccccc1,inactive
8,CSC[C@@H]1NC(=S)N(c2ccc(C)cc2)C1=O,inactive
9,CC(=O)c1ccc2c(c1)N(CCCN1CCC(CCO)CC1)c1ccccc1S2,inactive
10,O=C1CCNc2c(Cl)cc(Cl)cc21,inactive
11,c1ccc(-c2ccc(-c3csnn3)cc2)cc1,inactive
12,COc1cc(O)c(C(=O)c2ccccc2)cc1O,inactive
13,CCC(C)CCCCC(=O)N[C@@H](CCN)C(=O)N[C@H](C(=O)N[C@@H](CCN)C(=O)N[C@H]1CCNC(=O)C([C@@H](C)O)NC(=O)[C@@H](CCN)NC(=O)[C@H](CCN)NC(=O)[C@H](CC(C)C)NC(=O)[C@@H](CC(C)C)NC(=O)[C@H](CCN)NC1=O)[C@@H](C)O (stereo partly drawn) ({Octanoyl(6-Me)}-[Dab]T[Dab][Dab][Dab][dL]L[Dab][dDab][ξThr(3R)]; lactam 4-C),inactive
14,O=C(Nc1cc(Br)ccc1O)c1cc(-c2ccc3c(c2)OCO3)on1,inactive
15,COc1ccc(-c2csc(NC(=O)c3cc(-c4cccs4)nc4ccccc34)n2)c(OC)c1,inactive
16,CCC(=O)NC(=S)Nc1ccc(NC(=S)NC(=O)c2ccc(C)cc2)cc1,inactive
17,O=C1C(=O)c2ncccc2-c2cccnc21,inactive
